Measurements from paper PMC10668032, “Altered binding affinity of SIX1-Q177R correlates with enhanced WNT5A and WNT pathway effector expression in Wilms tumor”.
The full ranking holds about 33,000 sequences; the median of “e-score” is about -0.053, and the highest 2% start at about 0.38. The list comes from a sample in which the highest values are over-represented; it also holds similar and randomly drawn sequences.

Each sequence was assayed against T1, SIX1 homeodomain (reference allele) (human, UniProt Q15475 108-198) (assay: universal protein binding microarray; Universal all-10-mer PBM (8x60K, AMADID 030236), 300 nM GST-tagged protein, Alexa Fluor 488 anti-GST; buffer, salt, pH and temperature not stated (as in Berger); high values mean tight binding). Conditions: protein: ivt; tags: N-terminal GST; dsDNA, one strand shown.
T1 sequence: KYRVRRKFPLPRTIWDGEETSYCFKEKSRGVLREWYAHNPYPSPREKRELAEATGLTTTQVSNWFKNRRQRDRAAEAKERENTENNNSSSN
Outline: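 Homeodomains fused to GST were made by in vitro transcription/translation and measured by anti-GST western blot with a recombinant GST standard curve. At 300 nM final concentration, they were applied in duplicate to universal 'all 10-mer' protein binding microarrays (8×60K format).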

Sequence	binding signal
CATTATAC	0.28 ± 0.0245 E-score
CTCAGATC	0.27 ± 0.00864 E-score
CACAGATA	0.205 ± 0.00976 E-score
TACTGCTA	0.189 ± 0.0325 E-score
ATATGAGG	0.156 ± 0.0225 E-score
AATCCGAG	0.237 ± 0.07 E-score
TATTAAAA	0.18 ± 0.0684 E-score
CGTATACC	0.367 ± 0.014 E-score
GATCCCTA	0.3831 ± 0.000778 E-score
CGGATTAG	0.251 ± 0.0088 E-score
TATACGCA	0.304 ± 0.0184 E-score
CGGCGATC	0.302 ± 0.0621 E-score
CCCGGATC	0.45 ± 0.0283 E-score
GATCATTA	0.348 ± 0.0458 E-score
CAGGTGTA	0.272 ± 0.00711 E-score
CATTGATC	0.265 ± 0.000601 E-score
ACACCTAC	0.191 ± 0.0849 E-score
GATAGGTA	0.325 ± 0.00657 E-score
AGCATATC	0.408 ± 0.0304 E-score
ATACACAC	0.249 ± 0.0542 E-score
CATATGGG	0.179 ± 0.0474 E-score

Sequence	binding signal
ACTCGGGG	0.212 ± 0.0491 E-score
CTGGTGTA	0.313 ± 0.0189 E-score
AATAACAC	0.151 ± 0.0395 E-score
ATCCGGAT	0.446 ± 0.0263 E-score
AATCCGGC	0.228 ± 0.0229 E-score
CTGATACA	0.404 ± 0.00574 E-score
AAGGGTAT	0.41 ± 0.0209 E-score
CGGGACAC	0.153 ± 0.0127 E-score
AGTACGAT	0.248 ± 0.0454 E-score
ATCACTAC	0.287 ± 0.0143 E-score
CAGGATAC	0.365 ± 0.0177 E-score
AATGTGAT	0.178 ± 0.0316 E-score
ACCCAGCT	0.181 ± 0.00331 E-score
CGTATAAA	0.219 ± 0.0801 E-score
ATACCGTG	0.384 ± 0.0192 E-score
AATCCCGA	0.223 ± 0.0516 E-score
GATAGTAC	0.212 ± 0.0174 E-score
ATACCTAG	0.392 ± 0.0316 E-score
CGTAATAC	0.256 ± 0.0115 E-score
TAATACCA	0.37 ± 0.0315 E-score
CAATGATA	0.418 ± 0.0312 E-score

Sequence	binding signal
ATACTAAG	0.209 ± 0.0591 E-score
ATCCCGGG	0.345 ± 0.0141 E-score
GACCTATC	0.269 ± 0.00861 E-score
CCGCTATC	0.304 ± 0.0394 E-score
CGATGGAG	0.167 ± 0.00841 E-score
GCGGATCC	0.348 ± 0.0564 E-score
CCGATCGA	0.264 ± 0.0353 E-score
AGACCTAT	0.17 ± 0.0148 E-score
CAGTATCG	0.4353 ± 0.00267 E-score
ACTGGTAT	0.386 ± 0.034 E-score
ATTATACC	0.389 ± 0.0376 E-score
ATGATCCC	0.448 ± 0.0106 E-score
CAGATCGA	0.277 ± 0.0349 E-score
CATACAGA	0.196 ± 0.0391 E-score
AATGAGAT	0.278 ± 0.0395 E-score
ATCACATC	0.284 ± 0.0264 E-score
GGTCTCAC	0.203 ± 0.0591 E-score
CACACCAC	0.206 ± 0.0597 E-score
GAGATCTA	0.172 ± 0.0177 E-score
ACTGATCC	0.398 ± 0.007 E-score
CTCGATAC	0.41 ± 0.0184 E-score

Sequence	binding signal
AAGAGGAT	0.212 ± 0.00759 E-score
GACTGATC	0.272 ± 0.0144 E-score
AATACCCG	0.293 ± 0.0206 E-score
AGGATAGG	0.306 ± 0.0312 E-score
ATATCCTA	0.415 ± 0.027 E-score
ATGACACG	0.289 ± 0.0161 E-score
AAGCCGAT	0.211 ± 0.0118 E-score
CTGAGCCC	0.161 ± 0.049 E-score
GGTAGATA	0.336 ± 0.0074 E-score
TATGGTAA	0.166 ± 0.0578 E-score
CTCTACAC	0.163 ± 0.00511 E-score
CTCCTATC	0.2712 ± 0.00126 E-score
ACGGATAC	0.454 ± 0.00689 E-score
AGATCCGA	0.276 ± 0.0275 E-score
AATATGAT	0.309 ± 0.00824 E-score
ATATTATG	0.299 ± 0.0542 E-score
CGTCTCAG	0.161 ± 0.0511 E-score
ATACATTC	0.188 ± 0.0482 E-score
ATACGCAG	0.314 ± 0.0177 E-score
